Data: the supplement of paper PMC11732987, “Enantioselective OTUD7B fragment discovery through chemoproteomics screening and high-throughput optimisation” (Communications Chemistry, 2025)

Columns and labels:
Experiment in all cases: log2 ratio of Biotin-Ahx-Ub-VS probe labelling (fragment/DMSO); higher = less target engagement (more negative = stronger competition), active = hit call of the paper (q ≤ 0.05, log2 ratio ≤ -1)
Details in all cases: compound concentration: 200 uM; treatment time: 3 h
USP34 = USP34 (UniProt Q70CQ2)
Summary of the method: (§1)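 HEK293T lysate, 495 µg per sample in Tris/CHAPS/IGEPAL buffer with protease inhibitors, was treated in triplicate with fragment at 200 µM or vehicle for 3 h and then with Biotin-Ahx-Ub-VS at 0.5 µM final for 1 h. Labelled DUBs were NeutrAvidin-enriched, digested with LysC and trypsin, and run by diaPASEF LC-MS/MS. Spectronaut label-free quantities were global-median-normalised, and values are average log2 fragment/vehicle ratios by unpaired t-test on proteins with ≥2 unique peptides.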

USP36 = molecular target: T1, USP36 (UniProt Q9P275)
T1 sequence (whole entry): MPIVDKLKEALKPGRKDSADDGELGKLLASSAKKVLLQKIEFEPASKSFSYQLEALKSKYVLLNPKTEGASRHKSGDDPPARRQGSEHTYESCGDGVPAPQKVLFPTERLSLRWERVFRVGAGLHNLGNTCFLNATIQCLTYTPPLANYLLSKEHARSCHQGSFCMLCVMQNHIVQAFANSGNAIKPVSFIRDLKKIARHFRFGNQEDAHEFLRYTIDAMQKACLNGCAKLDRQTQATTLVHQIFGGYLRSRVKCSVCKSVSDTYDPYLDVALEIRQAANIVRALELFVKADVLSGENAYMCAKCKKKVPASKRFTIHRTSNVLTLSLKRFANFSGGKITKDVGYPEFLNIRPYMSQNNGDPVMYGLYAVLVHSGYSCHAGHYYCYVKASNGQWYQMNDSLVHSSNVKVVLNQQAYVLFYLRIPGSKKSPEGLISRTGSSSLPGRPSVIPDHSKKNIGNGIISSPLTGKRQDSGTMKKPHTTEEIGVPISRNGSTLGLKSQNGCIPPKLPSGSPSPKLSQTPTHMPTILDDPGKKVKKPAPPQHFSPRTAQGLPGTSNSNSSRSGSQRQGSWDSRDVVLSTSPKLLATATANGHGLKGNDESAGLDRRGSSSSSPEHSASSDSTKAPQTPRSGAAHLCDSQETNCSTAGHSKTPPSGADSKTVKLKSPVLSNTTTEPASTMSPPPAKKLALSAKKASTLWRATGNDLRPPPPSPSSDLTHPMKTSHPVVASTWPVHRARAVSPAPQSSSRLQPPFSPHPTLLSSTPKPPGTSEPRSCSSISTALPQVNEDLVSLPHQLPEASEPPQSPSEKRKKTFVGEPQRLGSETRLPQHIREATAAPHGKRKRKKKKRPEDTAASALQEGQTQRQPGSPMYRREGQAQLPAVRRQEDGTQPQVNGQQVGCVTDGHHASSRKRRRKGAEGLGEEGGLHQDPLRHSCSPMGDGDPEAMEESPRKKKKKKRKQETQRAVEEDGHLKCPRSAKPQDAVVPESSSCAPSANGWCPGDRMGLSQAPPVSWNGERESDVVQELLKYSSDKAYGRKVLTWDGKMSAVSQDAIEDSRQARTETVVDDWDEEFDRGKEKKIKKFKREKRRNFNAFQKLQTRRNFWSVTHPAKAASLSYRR
Summary of the method: as §1

USP38 = molecular target: T2, USP38 (UniProt Q8NB14)
T2 sequence (whole entry): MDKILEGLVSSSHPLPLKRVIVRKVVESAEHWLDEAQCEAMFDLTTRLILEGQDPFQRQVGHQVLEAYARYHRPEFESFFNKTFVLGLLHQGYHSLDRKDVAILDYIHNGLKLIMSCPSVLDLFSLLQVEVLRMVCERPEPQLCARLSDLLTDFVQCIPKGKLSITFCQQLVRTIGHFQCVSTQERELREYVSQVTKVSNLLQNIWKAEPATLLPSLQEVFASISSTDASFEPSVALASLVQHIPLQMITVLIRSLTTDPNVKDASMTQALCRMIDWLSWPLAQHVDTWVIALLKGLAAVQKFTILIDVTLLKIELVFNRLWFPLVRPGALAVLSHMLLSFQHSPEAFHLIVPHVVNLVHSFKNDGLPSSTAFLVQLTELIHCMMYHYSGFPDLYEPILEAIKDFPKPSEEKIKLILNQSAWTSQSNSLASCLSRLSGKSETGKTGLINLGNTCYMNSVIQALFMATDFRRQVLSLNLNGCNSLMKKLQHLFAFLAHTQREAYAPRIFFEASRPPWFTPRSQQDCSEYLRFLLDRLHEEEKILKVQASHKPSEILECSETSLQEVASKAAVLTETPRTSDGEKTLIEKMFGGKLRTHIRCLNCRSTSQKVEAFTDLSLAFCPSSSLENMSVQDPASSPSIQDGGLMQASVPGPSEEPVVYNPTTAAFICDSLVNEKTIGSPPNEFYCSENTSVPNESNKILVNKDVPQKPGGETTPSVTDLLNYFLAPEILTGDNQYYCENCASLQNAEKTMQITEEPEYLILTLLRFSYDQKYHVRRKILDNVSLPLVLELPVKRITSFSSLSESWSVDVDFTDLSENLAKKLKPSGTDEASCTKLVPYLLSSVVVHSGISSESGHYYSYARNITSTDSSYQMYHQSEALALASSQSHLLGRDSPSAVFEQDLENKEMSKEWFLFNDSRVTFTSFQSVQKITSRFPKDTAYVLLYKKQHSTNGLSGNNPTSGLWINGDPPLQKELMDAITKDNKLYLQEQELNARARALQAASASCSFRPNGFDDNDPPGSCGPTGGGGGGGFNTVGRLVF
Summary of the method: as §1

USP39 = molecular target: T3, USP39 (UniProt Q53GS9)
T3 sequence (whole entry): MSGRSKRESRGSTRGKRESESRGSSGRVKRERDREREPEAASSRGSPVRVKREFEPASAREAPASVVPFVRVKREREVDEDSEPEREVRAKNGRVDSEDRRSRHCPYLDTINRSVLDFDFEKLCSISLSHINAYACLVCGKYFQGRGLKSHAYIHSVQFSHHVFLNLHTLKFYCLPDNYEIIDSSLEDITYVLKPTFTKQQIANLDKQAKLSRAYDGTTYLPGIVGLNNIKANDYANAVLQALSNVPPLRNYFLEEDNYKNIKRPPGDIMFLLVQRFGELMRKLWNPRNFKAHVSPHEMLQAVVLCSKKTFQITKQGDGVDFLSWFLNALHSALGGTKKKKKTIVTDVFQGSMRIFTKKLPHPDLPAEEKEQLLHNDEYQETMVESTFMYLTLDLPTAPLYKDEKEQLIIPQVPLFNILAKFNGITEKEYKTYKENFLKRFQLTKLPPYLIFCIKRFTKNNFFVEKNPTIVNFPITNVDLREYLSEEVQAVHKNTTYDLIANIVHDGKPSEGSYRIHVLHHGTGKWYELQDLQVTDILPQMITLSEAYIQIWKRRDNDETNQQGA
Summary of the method: as §1

USP4 = molecular target: T4, USP4 (UniProt Q13107)
T4 sequence (whole entry): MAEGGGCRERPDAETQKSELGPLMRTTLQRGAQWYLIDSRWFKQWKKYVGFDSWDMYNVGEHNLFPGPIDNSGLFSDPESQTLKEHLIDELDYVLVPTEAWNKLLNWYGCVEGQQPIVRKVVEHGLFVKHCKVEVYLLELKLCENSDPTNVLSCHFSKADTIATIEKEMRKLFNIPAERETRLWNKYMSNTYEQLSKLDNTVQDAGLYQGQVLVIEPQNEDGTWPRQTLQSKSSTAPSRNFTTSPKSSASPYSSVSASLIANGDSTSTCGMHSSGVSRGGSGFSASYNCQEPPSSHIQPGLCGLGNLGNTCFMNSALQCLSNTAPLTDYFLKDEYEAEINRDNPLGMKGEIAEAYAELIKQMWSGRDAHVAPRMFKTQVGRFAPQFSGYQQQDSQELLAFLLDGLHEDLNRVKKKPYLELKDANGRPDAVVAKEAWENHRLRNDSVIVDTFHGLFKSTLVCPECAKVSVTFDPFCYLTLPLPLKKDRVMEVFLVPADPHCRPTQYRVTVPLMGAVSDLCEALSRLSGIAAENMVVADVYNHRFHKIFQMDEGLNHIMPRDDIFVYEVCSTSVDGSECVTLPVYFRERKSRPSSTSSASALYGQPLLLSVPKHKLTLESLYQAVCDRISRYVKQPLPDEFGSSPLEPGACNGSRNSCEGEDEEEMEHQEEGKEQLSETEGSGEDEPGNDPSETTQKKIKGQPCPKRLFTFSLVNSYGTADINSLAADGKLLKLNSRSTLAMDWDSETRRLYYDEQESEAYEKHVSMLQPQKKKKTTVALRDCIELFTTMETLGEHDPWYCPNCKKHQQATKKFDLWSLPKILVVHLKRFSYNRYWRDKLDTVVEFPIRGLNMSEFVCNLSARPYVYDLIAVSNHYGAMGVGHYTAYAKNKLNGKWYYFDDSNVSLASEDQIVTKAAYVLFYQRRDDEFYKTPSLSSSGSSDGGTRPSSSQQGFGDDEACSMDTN
Summary of the method: as §1

Measured: log2 ratio of Biotin-Ahx-Ub-VS probe labelling

USP34, sequence (Q70CQ2 whole entry, the tested form may be a part): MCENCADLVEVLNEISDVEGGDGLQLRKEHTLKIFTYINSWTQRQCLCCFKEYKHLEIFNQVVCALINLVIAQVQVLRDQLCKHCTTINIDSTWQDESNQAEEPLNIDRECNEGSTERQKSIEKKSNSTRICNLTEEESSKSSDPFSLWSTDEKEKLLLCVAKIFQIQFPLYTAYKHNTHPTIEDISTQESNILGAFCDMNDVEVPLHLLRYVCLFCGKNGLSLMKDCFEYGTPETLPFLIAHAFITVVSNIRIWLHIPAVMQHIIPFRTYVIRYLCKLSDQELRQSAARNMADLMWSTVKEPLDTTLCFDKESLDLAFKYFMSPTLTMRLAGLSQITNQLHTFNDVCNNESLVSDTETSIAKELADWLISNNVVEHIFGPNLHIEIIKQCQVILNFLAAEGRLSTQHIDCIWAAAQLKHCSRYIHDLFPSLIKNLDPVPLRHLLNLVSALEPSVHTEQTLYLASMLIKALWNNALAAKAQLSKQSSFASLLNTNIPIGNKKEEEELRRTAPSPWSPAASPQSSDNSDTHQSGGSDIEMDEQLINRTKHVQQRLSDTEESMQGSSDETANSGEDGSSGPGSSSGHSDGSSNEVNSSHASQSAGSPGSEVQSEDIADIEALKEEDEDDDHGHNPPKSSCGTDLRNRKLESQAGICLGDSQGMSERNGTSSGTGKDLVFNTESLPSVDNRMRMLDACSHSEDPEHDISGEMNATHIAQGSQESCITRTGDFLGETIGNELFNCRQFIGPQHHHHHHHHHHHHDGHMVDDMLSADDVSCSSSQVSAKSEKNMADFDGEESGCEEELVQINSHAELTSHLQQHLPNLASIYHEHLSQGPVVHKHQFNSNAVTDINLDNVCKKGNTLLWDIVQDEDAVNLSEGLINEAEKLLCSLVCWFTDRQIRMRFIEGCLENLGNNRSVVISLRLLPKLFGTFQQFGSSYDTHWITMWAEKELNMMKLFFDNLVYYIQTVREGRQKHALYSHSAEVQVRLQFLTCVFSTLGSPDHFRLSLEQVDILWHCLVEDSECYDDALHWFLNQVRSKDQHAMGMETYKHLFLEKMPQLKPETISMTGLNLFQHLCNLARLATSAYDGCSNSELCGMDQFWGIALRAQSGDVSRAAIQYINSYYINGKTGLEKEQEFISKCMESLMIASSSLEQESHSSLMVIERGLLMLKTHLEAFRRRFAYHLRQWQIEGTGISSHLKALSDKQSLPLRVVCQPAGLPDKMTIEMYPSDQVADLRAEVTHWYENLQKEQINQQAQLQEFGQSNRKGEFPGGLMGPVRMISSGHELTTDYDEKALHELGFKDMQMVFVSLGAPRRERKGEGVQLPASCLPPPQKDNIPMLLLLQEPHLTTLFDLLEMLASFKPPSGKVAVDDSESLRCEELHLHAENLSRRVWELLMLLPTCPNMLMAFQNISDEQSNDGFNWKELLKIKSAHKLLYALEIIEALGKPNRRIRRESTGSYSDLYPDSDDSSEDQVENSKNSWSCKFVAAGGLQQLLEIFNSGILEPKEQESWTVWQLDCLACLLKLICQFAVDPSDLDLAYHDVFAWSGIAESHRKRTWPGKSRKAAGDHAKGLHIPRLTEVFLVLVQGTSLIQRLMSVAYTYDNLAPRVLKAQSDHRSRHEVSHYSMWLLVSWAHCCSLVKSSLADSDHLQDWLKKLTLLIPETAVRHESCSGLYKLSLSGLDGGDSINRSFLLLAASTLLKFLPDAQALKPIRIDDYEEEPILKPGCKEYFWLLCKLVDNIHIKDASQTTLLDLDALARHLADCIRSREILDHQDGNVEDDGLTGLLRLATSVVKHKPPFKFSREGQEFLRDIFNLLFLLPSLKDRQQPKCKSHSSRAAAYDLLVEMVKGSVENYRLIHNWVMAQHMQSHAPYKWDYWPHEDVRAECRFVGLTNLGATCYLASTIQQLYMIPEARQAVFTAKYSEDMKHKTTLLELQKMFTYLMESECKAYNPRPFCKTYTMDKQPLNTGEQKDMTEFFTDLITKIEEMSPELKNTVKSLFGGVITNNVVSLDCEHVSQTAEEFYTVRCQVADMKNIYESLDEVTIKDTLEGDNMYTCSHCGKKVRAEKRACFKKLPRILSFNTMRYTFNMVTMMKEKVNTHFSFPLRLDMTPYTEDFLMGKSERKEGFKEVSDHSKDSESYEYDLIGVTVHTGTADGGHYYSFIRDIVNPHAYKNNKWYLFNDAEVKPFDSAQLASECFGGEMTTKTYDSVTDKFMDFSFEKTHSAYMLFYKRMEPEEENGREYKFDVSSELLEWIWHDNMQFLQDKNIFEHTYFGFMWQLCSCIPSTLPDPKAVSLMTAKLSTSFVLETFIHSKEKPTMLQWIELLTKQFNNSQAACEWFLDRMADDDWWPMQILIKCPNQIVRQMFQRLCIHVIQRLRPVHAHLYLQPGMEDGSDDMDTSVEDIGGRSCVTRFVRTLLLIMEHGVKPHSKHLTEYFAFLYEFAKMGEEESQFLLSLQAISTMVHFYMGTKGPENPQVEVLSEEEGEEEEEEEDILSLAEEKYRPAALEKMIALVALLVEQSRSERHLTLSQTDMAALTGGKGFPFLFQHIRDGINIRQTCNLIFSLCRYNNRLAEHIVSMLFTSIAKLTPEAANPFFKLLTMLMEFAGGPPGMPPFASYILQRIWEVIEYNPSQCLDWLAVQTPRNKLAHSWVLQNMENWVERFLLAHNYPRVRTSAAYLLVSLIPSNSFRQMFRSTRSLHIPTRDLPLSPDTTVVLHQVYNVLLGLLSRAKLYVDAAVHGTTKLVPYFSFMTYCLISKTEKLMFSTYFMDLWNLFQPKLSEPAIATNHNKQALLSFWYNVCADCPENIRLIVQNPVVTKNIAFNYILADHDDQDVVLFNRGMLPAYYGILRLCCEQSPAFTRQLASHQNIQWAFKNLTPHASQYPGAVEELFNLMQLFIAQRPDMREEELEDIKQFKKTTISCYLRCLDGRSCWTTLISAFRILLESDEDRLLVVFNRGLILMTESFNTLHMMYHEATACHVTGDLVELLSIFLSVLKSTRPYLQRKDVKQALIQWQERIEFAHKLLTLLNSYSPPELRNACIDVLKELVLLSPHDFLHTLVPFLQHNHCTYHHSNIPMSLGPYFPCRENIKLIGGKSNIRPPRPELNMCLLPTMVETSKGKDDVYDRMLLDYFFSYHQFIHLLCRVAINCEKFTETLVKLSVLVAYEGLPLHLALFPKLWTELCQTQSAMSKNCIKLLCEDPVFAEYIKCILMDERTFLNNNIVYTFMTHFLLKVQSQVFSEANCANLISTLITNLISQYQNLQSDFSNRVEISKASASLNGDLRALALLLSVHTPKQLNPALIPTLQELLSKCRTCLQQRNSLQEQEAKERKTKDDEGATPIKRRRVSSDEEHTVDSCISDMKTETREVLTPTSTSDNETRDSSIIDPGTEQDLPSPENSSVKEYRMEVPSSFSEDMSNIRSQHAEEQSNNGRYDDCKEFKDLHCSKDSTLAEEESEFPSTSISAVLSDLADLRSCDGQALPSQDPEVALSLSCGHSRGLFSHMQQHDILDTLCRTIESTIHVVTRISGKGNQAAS

O=C(CCl)NC1CCC2(CC1)OCCO2
inactive: USP34 -0.314 | USP36 -0.227 | USP38 -0.0225 | USP39 0.0631 | USP4 -0.0958
